Experiment [1] in a line: compounds binding Alexa647 anti-His antibody – biochemical, small-molecule microarray, 635 nm fluorescence, artefact control for SMM control protein annotation, primary screen (AID 1128).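 Further: score merges feature fluorescence with signal-to-noise for each printed compound spot.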 Particulars: higher = more signal.
In experiment [2] the test system is Human papillomavirus type 1a E7 protein (residues 1-88). Description: HPV1a E7 small-molecule binders, primary screen, biochemical, small-molecule microarray, residues 1-88, 635 nm (AID 1129). As to conditions: small-molecule microarray binding, fluorescence 635 nm; higher = more signal.
For experiment [3], the target named is Focal adhesion kinase 1 (Homo sapiens) (UniProt Q05397). The experiment in a line: PTK2 protein binding on printed compound slides – biochemical, small-molecule microarray, 635/667 nm fluorescence, BSA, DTT, primary screen (AID 1130).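 Further: composite of spot emission at 667 nm and signal to noise over triplicate slides.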 As to conditions: 635 nm fluorescence, higher = more signal.
Experiment [4] concerns Fibrinogen (Alexa647-labelled). Description: Alexa647-fibrinogen binding to printed small molecules – biochemical, small-molecule microarray, 635/667 nm fluorescence, artefact control for SMM control-protein annotation, profiling panel (AID 1131).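 Further: z-score merges 667 nm fluorescence with per-spot signal-to-noise over triplicate slides.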 Particulars: fibrinogen-A647 binding fluorescence, higher = more signal.
Experiment [5] concerns the target Follistatin (Homo sapiens) (UniProt P19883). The experiment in a line: FST protein binding to printed compounds – biochemical, small-molecule microarray, 635/667 nm fluorescence, primary screen (AID 1132). As to conditions: 635 nm fluorescence, higher = more signal.
For experiment [6], the target named is Fibroblast growth factor 2 (Homo sapiens) (UniProt P09038). Description: basic fibroblast growth factor binding to printed compounds – biochemical, small-molecule microarray, 635/667 nm fluorescence, primary screen (AID 1133). Particulars: FGF2, fluorescence 635/667, higher = more signal.
The nature of experiment [7]: JC-1 mitochondrial potential readout, lung cancer cells – cell-based, A549, JC-1 fluorescence, basal, 24 h, 100 nL, profiling panel (AID 1138).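 Further: A549 lung adenocarcinoma cells under basal conditions with no added stimulus; test concentration not given here.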 Particulars: higher = more signal.
The subject of the next experiment is Lefty1. Description: Lefty1 protein binding to printed compounds – biochemical, small-molecule microarray, 635/667 nm fluorescence, primary screen (AID 1139). As to conditions: fluorescence 635/667, higher = more signal.
Experiment [8] deals with wheat germ agglutinin (Triticum aestivum), Alexa647-labelled. The experiment in a line: Alexa647-WGA lectin binding to printed small molecules – biochemical, small-molecule microarray, 635/667 nm fluorescence, artefact control for SMM control-protein annotation, profiling panel (AID 1140).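 Further: score merges 667 nm feature emission with signal to noise over triplicate slides.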 As to conditions: WGA-A647 binding, 635 nm fluorescence, higher = more signal.
Experiment [9] concerns the target Luciferin 4-monooxygenase (Photinus pyralis) (UniProt P08659). The experiment in a line: inhibition of purified Photinus pyralis luciferase – biochemical, luminescence, purified enzyme, 2006 set, primary screen (AID 1141).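 Further: cell-free assay with purified firefly luciferase at 100 ng per well in PBS; test concentration not given here.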 Particulars: purified firefly luciferase, SteadyGlo luminescence, 30 min; higher = more signal, called active from +8 up or from −8 down.

The source made the active and inactive calls.

Chain of Follistatin (Homo sapiens) (P19883 whole entry, looked up): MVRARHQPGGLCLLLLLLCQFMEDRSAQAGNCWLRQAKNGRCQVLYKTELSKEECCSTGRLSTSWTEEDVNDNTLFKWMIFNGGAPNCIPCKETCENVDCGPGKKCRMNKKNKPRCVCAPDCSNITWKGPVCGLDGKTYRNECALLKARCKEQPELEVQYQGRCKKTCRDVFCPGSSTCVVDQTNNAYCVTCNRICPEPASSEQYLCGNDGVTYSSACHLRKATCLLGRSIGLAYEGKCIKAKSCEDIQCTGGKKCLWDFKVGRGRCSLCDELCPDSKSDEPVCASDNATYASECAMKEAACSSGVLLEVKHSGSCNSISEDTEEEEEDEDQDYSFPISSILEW
Chain of Luciferin 4-monooxygenase (Photinus pyralis) (P08659 whole entry, looked up): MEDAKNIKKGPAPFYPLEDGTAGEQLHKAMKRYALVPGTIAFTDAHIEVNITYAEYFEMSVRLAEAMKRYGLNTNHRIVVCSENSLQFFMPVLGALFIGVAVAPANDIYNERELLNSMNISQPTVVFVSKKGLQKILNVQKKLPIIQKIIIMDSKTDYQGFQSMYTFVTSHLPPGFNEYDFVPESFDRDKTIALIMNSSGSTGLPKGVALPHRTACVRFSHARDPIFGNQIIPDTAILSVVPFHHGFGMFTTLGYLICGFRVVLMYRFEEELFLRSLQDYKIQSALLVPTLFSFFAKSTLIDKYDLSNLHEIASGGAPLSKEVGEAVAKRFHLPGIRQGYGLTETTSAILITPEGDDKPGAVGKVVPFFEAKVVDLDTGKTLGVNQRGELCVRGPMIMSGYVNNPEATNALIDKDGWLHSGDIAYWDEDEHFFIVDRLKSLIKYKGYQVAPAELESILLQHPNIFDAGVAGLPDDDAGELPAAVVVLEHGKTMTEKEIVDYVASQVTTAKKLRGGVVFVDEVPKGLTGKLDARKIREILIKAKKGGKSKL
Chain of Fibroblast growth factor 2 (Homo sapiens) (P09038 whole entry, looked up): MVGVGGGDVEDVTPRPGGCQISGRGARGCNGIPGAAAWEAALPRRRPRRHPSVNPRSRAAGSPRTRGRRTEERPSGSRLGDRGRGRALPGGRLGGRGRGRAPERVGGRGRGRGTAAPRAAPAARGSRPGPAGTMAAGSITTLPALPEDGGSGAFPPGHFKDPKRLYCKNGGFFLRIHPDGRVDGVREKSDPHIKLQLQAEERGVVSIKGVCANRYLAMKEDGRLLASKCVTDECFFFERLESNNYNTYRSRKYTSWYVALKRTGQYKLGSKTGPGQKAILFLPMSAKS
Chain of Focal adhesion kinase 1 (Homo sapiens) (Q05397 whole entry, looked up): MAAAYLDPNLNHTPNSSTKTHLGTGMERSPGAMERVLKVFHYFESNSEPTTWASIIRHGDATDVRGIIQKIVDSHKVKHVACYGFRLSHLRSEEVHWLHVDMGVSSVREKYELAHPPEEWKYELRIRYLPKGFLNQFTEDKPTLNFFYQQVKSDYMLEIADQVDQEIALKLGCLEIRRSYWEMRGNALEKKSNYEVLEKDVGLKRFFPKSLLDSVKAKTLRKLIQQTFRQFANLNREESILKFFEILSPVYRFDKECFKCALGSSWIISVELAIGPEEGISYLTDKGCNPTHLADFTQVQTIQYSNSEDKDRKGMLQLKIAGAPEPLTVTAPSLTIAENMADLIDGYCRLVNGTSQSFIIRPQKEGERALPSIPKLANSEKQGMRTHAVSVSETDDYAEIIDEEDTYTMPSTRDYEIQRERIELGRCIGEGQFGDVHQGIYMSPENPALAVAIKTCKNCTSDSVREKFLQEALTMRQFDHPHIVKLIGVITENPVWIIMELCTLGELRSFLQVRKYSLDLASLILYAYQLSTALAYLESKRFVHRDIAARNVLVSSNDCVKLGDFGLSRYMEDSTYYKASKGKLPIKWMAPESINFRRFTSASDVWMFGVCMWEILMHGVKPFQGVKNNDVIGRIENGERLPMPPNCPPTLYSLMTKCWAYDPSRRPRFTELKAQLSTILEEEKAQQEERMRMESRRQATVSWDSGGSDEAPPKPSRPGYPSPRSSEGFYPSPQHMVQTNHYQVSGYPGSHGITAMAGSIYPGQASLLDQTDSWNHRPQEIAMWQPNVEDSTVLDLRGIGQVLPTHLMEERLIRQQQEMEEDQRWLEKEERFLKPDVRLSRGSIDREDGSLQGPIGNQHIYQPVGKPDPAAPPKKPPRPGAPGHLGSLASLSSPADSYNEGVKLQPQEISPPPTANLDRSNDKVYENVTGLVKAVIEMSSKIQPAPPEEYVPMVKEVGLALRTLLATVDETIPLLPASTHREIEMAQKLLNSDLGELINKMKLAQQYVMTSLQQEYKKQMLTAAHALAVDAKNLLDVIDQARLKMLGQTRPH

For the molecule `COCCOC(=O)N1C(=O)[C@@]2(c3cc(C#CCCO)ccc31)[C@H](C(=O)N1CCc3cc(OC)c(OC)cc3C1)[C@H]1C(=O)O[C@H](c3ccccc3)[C@H](c3ccccc3)N1[C@@H]2c1ccc(OCCO)cc1`, the composite z-score in [1] amounted to 0.768; in [2], 1.08; in [3], 0.148; in [4], 0.786; in experiment [5] it was 1.27; in [6] it was 1.29. The composite z-score in the experiment with Lefty1 came to 1.11; in [8], 0.774. Also, the z-score in experiment [7] is -0.236; in [9], -2.83 (inactive).
On to `COc1ccc([Si](C)(C)[C@@H]2[C@@H](CCO)O[C@]3(C(=O)N(Cc4ccc(N5C(=O)c6ccccc6Oc6ccccc65)cc4)c4ccccc43)[C@H]2C)cc1`, for which the composite z-score is 0.0758 in [1]; -0.235 in experiment [2]; -0.394 in [3]; -0.0953 in [4]; -0.163 in [5]; -1.1 in experiment [6]. For the same molecule, the composite z-score amounted to 0.0179 with Lefty1 and 0.104 in [8]. Besides, the z-score was -0.285 in [7] and 0.173 (inactive) in experiment [9].
Consider `CCCC=C(CCC)[C@@H](NS(=O)(=O)c1ccccc1)c1ccc(C(F)(F)F)cc1`, for which the composite z-score in experiment [1] is 0.438; in experiment [2], 1.21; in experiment [3] it was 1.03; in experiment [4], 0.979; in [5], 0.831; in experiment [6] it was -0.0779. Moreover, the values for the composite z-score (in the experiment on Lefty1; in [8]) were 0.219 and 0.72, respectively. For the same molecule, the z-score in experiment [7] is -1.64; in experiment [9] it was 2.08 (inactive).
Regarding `CCCCC(CC)C(O)C1C=CC2C(=O)NC(=O)C2N1Nc1ccccn1` (stereo not given), the composite z-score in experiment [1] is 2.27; in experiment [2], 1.17; in [3], 0.178; in experiment [4], 1; in experiment [5], 0.962; in [6], -0.539. Also, the results for the composite z-score (in the experiment with Lefty1; in experiment [8]) were 0.21 and 1.21, respectively. Moreover, the values for the z-score in experiment [7] and in [9] were 0.933 and -1.55 (inactive), respectively.
As for `COc1ccc(C(=O)Nc2ccc(CN3C(=O)[C@@]4(O[C@@H](CC(=O)N5Cc6ccccc6C[C@H]5CO)[C@H]([Si](C)(C)c5ccc(OC)cc5)[C@H]4C)c4ccccc43)cc2)cc1`, the composite z-score in [1] amounted to 0.299; in experiment [2], 1.13; in experiment [3], 1.2; in [4], 0.724; in experiment [5] it was 1.33; in [6], 1.33. The results for the composite z-score (with Lefty1; in experiment [8]) were 1.62 and 0.365, respectively. The z-score in experiment [7] is 1.29; in experiment [9] it was 0.0093 (inactive).
For `CN1C(=O)C2C=CC(C(O)C3CCCCC3)N(N(c3ccccc3)c3ccccc3)C2C1=O` (stereo not given), the composite z-score in experiment [1] is -0.392; in experiment [2] it was -1.14; in experiment [3] it was 0.0064; in experiment [4] it was -0.702; in experiment [5], -0.885; in [6], -0.732. In addition, the composite z-score is -1.6 in the experiment with Lefty1 and 0.517 in [8]. For the same molecule, the z-score is 0.131 in experiment [7] and 0.135 (inactive) in experiment [9].
With `COc1cc2c(cc1OC)CN(C(=O)[C@@H]1[C@H]3C(=O)O[C@H](c4ccccc4)[C@H](c4ccccc4)N3[C@H](c3ccc(OCCO)cc3)[C@@]13C(=O)Nc1ccc(C#CCCO)cc13)CC2`, the composite z-score turned out to be 1.23 in [1]; 1.23 in experiment [2]; 0.237 in [3]; 0.956 in experiment [4]; 1.36 in experiment [5]; 0.999 in [6]. Further, the composite z-score was determined as 1.08 in the experiment on Lefty1 and 1.27 in experiment [8]. Moreover, the z-score in experiment [7] is -1.37; in experiment [9], -0.418 (inactive).
As to `COCCOC(=O)N1C(=O)[C@@]2(c3cc(C#CCNC(N)=O)ccc31)[C@H](C(N)=O)[C@H]1C(=O)O[C@H](c3ccccc3)[C@H](c3ccccc3)N1[C@@H]2c1ccc(OCCO)cc1`, the composite z-score in [1] was -0.224; in [2] it was 1.03; in experiment [3] it was 0.199; in experiment [4], 0.609; in experiment [5] it was 1.48; in experiment [6], 1.26. Besides, the composite z-score was found to be 1.46 with Lefty1 and 0.121 in [8]. Also, the values for the z-score in experiment [7] and in [9] were -2.25 and -1.8 (inactive), respectively.
Consider `COC(=O)[C@@]1(Cc2ccc(OC)cc2)[C@H]2c3cc(C(=O)N(C)C)n(CCF)c3C[C@H]2CN1C(=O)c1ccccc1`, for which the composite z-score in experiment [1] was found to be 1.9; in experiment [2] it was 1.25; in experiment [3], 0.842; in [4], 1.01; in [5], 0.887; in experiment [6], 0.127. Moreover, the composite z-score is -0.698 in the experiment on Lefty1 and 1.32 in [8]. The z-score in experiment [7] was 0.486; in experiment [9], 0.948 (inactive).
`NC(=O)NCC#Cc1ccc2c(c1)[C@]1(C(=O)N2)[C@H](c2ccc(OCCO)cc2)N2[C@H](c3ccccc3)[C@H](c3ccccc3)OC(=O)[C@H]2[C@@H]1C(=O)N1CCCCCCC1`: the composite z-score in [1] is 0.418; in [2], 1.18; in experiment [3], 1.08; in [4], 0.41; in [5], 1.39; in [6], 1.15. Also, the composite z-score came out at 1.64 in the experiment on Lefty1 and 1.44 in experiment [8]. Besides, the values for the z-score in experiment [7] and in experiment [9] were -1 and -0.254 (inactive), respectively.
For the molecule `COCCCNC(=O)[C@@]1(Cc2ccccc2I)c2ccccc2C(=O)N(Cc2ccccc2Cl)[C@H]1c1ccc(CO)cc1`, the composite z-score was 1.25 in experiment [1]; 0.494 in experiment [2]; 0.692 in experiment [3]; 0.912 in experiment [4]; 0.583 in experiment [5]; -0.125 in experiment [6]. In addition, the figures for the composite z-score (with Lefty1; in experiment [8]) were 0.246 and 0.897, respectively. Further, the figures for the z-score in experiment [7] and in [9] were 0.723 and 1.29 (inactive), respectively.
Take `C=CCOC(=O)[C@H]1[C@@H]2C(=O)O[C@@H](c3ccccc3)[C@@H](c3ccccc3)N2[C@@H](c2ccc(OCCOC(=O)[C@H]3C[C@H]4C(=O)N[C@@H](CCCCN(C)C)C(=O)N4[C@H]3c3ccc(O)cc3)cc2)[C@]12C(=O)Nc1ccccc12`: the composite z-score in experiment [1] was -0.127; in experiment [2], 1.13; in experiment [3], 0.806; in experiment [4], -0.104; in experiment [5], 1.43; in [6], 1.59. The composite z-score was found to be 1.5 in the experiment with Lefty1 and 0.0515 in experiment [8]. Also, the z-score in [7] was -0.58; in experiment [9] it was -0.552 (inactive).
As to `CCN(CC)c1ccc(N2CC=CC34O[C@@H]5/C=C\CCCOC(=O)C5[C@H]3C(=O)N(CCCCCCO)[C@@H]4C2=O)cc1` (stereo not given in full), the composite z-score is 1.27 in experiment [1]; -0.299 in [2]; -0.177 in experiment [3]; -0.801 in [4]; -1.21 in experiment [5]; -0.616 in experiment [6]. Besides, the composite z-score in the experiment with Lefty1 was -0.324; in [8], -0.22. The z-score in experiment [7] is 1.1; in experiment [9], -1.9 (inactive).
With `CCN(CC)c1ccc(N2CC=CC34O[C@@H]5/C=C\CCCOC(=O)C5[C@H]3C(=O)N(CCCCCO)[C@@H]4C2=O)cc1` (stereo not given in full), the composite z-score in [1] is -0.617; in experiment [2], -1.39; in experiment [3], -0.722; in experiment [4], -2.57; in [5], -0.785; in experiment [6], -1.26. The composite z-score in the experiment with Lefty1 was -0.758; in [8], -1.19. Besides, the z-score is 0.965 in experiment [7] and -0.918 (inactive) in [9].
Take `[N-]=[N+]=Nc1ccccc1[C@@H]1OC(c2ccc(OCCCO)cc2)=N[C@]1(CCS(=O)(=O)c1ccccc1)C(=O)NCc1ccccc1`: the composite z-score in experiment [1] amounted to 1.13; in experiment [2], 0.742; in experiment [3], 1.03; in experiment [4] it was 0.982; in [5], 1.3; in experiment [6], 1.06. For the same molecule, the composite z-score was -0.141 with Lefty1 and 1.2 in [8]. Also, the z-score in [7] was 0.27; in experiment [9] it was -11.9 (active).

Source of the values: PubChem BioAssay.
